{
  "source": "PubChem BioAssay AID1117306",
  "about": "(National Center for Advancing Translational Sciences (NCATS), 2015)",
  "note": "The source made the active and inactive calls. Calls come from the whole dose curve.",
  "data": [
    {"settings": "Ebola virus entry assay, blue channel imaging", "values": [
      {"smiles": "CC[C@H]1OC(=O)[C@H](C)[C@@H](O[C@H]2C[C@@](C)(OC)[C@@H](O)[C@H](C)O2)C(C)[C@@H](O[C@@H]2O[C@H](C)C[C@H](N(C)C)[C@@H]2O)[C@](C)(OC)C[C@@H](C)C(=O)[C@H](C)[C@@H](O)[C@]1(C)O", "note": "(stereo not given in full)", "AC50": "6.85 µM (active)"},
      {"smiles": "COC(=O)Nc1nc2ccc(C(=O)c3ccccc3)cc2[nH]1", "outcome": "inactive"},
      {"smiles": "CO[C@H]1C[C@@H]2CC[C@@H](C)[C@@](O)(O2)C(=O)C(=O)N2CCCC[C@@H]2C(=O)O[C@H]([C@@H](C)C[C@@H]2CC[C@H](O)[C@H](OC)C2)CC(=O)[C@H](C)C=C(C)[C@@H](O)[C@@H](OC)C(=O)[C@H](C)C[C@H](C)C=CC=CC=C1C", "outcome": "inactive"},
      {"smiles": "CN(C)CCOc1ccc(/C(=C(/CCCl)c2ccccc2)c2ccccc2)cc1", "AC50": "1.37 µM (active)"},
      {"smiles": "CC[C@]1(O)C[C@H]2CN(CCc3c([nH]c4ccccc34)[C@@](C(=O)OC)(c3cc4c(cc3OC)N(C=O)[C@H]3[C@@](O)(C(=O)OC)[C@H](OC(C)=O)[C@]5(CC)C=CCN6CC[C@]43[C@@H]65)C2)C1", "AC50": "0.153 µM (active)"},
      {"smiles": "NCCCC(O)(P(=O)(O)O)P(=O)(O)O", "outcome": "inactive"},
      {"smiles": "C[C@@H]1O[C@@H](O[C@H]2CC[C@@]3(C)[C@H](CC[C@@H]4[C@H]3C[C@@H](O)[C@]3(C)[C@@H](C5=CC(=O)OC5)CC[C@]43O)C2)C[C@H](O)[C@@H]1O[C@H]1C[C@H](O)[C@H](O[C@H]2C[C@H](O)[C@@H](O)[C@@H](C)O2)[C@H](C)O1", "note": "(stereo in doubt)", "outcome": "inactive"},
      {"smiles": "CCC1=C[C@@H]2CN(C1)Cc1c([nH]c3ccccc13)[C@@](C(=O)OC)(c1cc3c(cc1OC)N(C)[C@H]1[C@@](O)(C(=O)OC)[C@H](OC(C)=O)[C@]4(CC)C=CCN5CC[C@]31[C@@H]54)C2", "AC50": "0.153 µM (active)"},
      {"smiles": "CCCCc1oc2ccc(NS(C)(=O)=O)cc2c1C(=O)c1ccc(OCCCN(CCCC)CCCC)cc1", "AC50": "4.85 µM (active)"},
      {"smiles": "CCN(CC)CCNC(=O)c1c(C)[nH]c(/C=C2\\C(=O)Nc3ccc(F)cc32)c1C", "AC50": "3.06 µM (active)"},
      {"smiles": "COC(=O)Nc1nc2ccc(C(=O)c3cccs3)cc2[nH]1", "AC50": "0.611 µM (active)"},
      {"smiles": "CC[C@]1(O)C[C@@H]2CN(CCc3c([nH]c4ccccc34)[C@@](C(=O)OC)(c3cc4c(cc3OC)N(C)[C@H]3[C@@](O)(C(=O)OC)[C@H](OC(C)=O)[C@]5(CC)C=CCN6CC[C@]43[C@@H]65)C2)C1", "AC50": "0.137 µM (active)"},
      {"smiles": "COc1cccc2c1C(=O)c1c(O)c3c(c(O)c1C2=O)C[C@@](O)(C(C)=O)C[C@H]3O[C@H]1C[C@H](N)[C@H](O)[C@H](C)O1", "AC50": "3.43 µM (active)"},
      {"smiles": "Cc1nnc(C(C)C)n1C1C[C@H]2CC[C@@H](C1)N2CC[C@H](NC(=O)C1CCC(F)(F)CC1)c1ccccc1", "note": "(stereo not given in full)", "outcome": "inactive"},
      {"smiles": "CCCNCC(O)COc1ccccc1C(=O)CCc1ccccc1", "note": "(stereo not given)", "AC50": "9.68 µM (active)"},
      {"smiles": "CCCSc1ccc2nc(NC(=O)OC)[nH]c2c1", "outcome": "inactive"},
      {"smiles": "CC[C@H]1OC(=O)[C@H](C)[C@@H](O[C@H]2C[C@@](C)(OC)[C@@H](O)[C@H](C)O2)[C@H](C)[C@@H](O[C@@H]2O[C@H](C)C[C@H](N(C)C)[C@@H]2O)[C@](C)(O)C[C@@H](C)CN(C)[C@H](C)[C@@H](O)[C@]1(C)O", "AC50": "4.32 µM (active)"},
      {"smiles": "CN1CCN(CCCN2c3ccccc3Sc3ccc(C(F)(F)F)cc32)CC1", "AC50": "9.68 µM (active)"},
      {"smiles": "COC1=CC(=O)C[C@@H](C)[C@]12Oc1c(Cl)c(OC)cc(OC)c1C2=O", "outcome": "inactive"},
      {"smiles": "CO[C@H]1C[C@@H]2CC[C@@H](C)[C@@](O)(O2)C(=O)C(=O)N2CCCC[C@@H]2C(=O)O[C@H]([C@H](C)C[C@@H]2CC[C@H](OCCO)[C@H](OC)C2)CC(=O)[C@H](C)C=C(C)[C@@H](O)[C@@H](OC)C(=O)[C@H](C)C[C@H](C)C=CC=CC=C1C", "outcome": "inactive"}
    ]}
  ]
}
